# Key:
# [1] = target: 5'-AMP-activated protein kinase catalytic subunit alpha-2 (Homo sapiens) (UniProt P54646); settings: at 1 µM
# [2] = target: T1, NUAK family SNF1-like kinase 1 (Homo sapiens) (UniProt O60285); settings: at 0.1 µM
# T1 sequence (whole entry): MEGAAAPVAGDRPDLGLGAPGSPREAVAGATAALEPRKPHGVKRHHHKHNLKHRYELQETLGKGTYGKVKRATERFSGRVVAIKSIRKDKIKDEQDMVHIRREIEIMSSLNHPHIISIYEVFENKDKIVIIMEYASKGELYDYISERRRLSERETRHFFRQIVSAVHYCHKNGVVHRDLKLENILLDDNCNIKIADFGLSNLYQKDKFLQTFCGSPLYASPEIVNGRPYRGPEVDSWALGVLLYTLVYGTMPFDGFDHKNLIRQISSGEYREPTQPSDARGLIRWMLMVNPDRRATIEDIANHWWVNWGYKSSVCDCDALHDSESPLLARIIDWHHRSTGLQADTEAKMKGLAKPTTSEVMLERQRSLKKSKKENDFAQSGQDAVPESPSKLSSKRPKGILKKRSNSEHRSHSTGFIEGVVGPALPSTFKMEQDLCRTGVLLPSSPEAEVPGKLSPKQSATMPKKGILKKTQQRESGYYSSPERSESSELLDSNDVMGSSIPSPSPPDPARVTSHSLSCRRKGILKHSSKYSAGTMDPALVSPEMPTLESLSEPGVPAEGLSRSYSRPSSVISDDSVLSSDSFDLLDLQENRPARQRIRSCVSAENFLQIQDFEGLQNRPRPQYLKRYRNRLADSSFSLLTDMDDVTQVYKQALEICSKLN
# [3] = target: T1, NUAK family SNF1-like kinase 1 (Homo sapiens); settings: at 1 µM
# [4] = target: T2, Serine/threonine-protein kinase BRSK1 (Homo sapiens) (UniProt Q8TDC3); settings: at 0.1 µM
# T2 sequence (whole entry): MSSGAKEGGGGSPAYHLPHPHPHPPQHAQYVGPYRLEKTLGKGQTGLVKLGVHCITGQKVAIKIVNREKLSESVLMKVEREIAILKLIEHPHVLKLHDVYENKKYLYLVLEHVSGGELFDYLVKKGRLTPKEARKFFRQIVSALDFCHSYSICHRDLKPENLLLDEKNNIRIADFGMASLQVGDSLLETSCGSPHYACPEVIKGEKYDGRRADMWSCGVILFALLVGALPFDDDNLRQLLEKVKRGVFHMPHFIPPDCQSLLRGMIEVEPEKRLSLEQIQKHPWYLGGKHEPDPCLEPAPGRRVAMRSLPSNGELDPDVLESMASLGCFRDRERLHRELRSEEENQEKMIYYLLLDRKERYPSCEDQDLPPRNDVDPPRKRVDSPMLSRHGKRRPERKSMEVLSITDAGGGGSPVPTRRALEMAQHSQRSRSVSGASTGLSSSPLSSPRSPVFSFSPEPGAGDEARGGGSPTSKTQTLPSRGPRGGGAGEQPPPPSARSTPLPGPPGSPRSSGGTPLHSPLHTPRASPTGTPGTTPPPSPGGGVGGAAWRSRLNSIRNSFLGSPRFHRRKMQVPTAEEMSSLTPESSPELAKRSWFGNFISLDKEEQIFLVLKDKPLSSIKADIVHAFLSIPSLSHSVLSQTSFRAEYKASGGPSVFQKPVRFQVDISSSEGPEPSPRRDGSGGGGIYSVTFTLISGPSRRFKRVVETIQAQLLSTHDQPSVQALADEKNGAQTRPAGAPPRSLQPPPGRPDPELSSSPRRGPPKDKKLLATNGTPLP
# [5] = target: T2, Serine/threonine-protein kinase BRSK1 (Homo sapiens); settings: at 1 µM
# [6] = target: T3, Serine/threonine-protein kinase BRSK2 (Homo sapiens) (UniProt Q8IWQ3); settings: at 0.1 µM
# T3 sequence (whole entry): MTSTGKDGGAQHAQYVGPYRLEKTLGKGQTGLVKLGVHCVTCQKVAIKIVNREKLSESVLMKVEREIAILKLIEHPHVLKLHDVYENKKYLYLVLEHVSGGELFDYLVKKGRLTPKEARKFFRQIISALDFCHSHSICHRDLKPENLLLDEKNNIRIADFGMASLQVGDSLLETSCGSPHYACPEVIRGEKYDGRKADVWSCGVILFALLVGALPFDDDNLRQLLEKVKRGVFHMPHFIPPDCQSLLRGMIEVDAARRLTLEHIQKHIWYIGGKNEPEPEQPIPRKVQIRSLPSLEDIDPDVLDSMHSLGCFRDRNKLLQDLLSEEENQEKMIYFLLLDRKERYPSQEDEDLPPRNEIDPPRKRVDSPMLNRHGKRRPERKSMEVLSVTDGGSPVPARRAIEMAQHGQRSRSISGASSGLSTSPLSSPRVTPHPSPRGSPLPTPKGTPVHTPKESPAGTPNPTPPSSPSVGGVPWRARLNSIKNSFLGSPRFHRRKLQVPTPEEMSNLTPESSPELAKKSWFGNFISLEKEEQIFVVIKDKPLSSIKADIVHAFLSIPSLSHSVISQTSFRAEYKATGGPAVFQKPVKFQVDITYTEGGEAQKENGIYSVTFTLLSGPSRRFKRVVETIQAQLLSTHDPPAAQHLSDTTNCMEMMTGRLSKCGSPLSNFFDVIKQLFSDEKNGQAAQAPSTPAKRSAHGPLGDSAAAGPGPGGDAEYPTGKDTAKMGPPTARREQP
# [7] = target: T3, Serine/threonine-protein kinase BRSK2 (Homo sapiens); settings: at 1 µM
# [8] = target: Calcium/calmodulin-dependent protein kinase type 1D (Homo sapiens) (UniProt Q8IU85); settings: at 0.1 µM
# [9] = target: Calcium/calmodulin-dependent protein kinase type 1D (Homo sapiens) (UniProt Q8IU85); settings: at 1 µM
# [10] = target: Calcium/calmodulin-dependent protein kinase type II subunit alpha (Homo sapiens) (UniProt Q9UQM7); settings: at 0.1 µM
# [11] = target: Calcium/calmodulin-dependent protein kinase type II subunit alpha (Homo sapiens) (UniProt Q9UQM7); settings: at 1 µM
# [12] = target: Calcium/calmodulin-dependent protein kinase type II subunit delta (Homo sapiens) (UniProt Q13557); settings: at 0.1 µM
# [13] = target: Calcium/calmodulin-dependent protein kinase type II subunit delta (Homo sapiens) (UniProt Q13557); settings: at 1 µM
# [14] = target: T4, Calcium/calmodulin-dependent protein kinase type IV (Homo sapiens) (UniProt Q16566); settings: at 0.1 µM
# T4 sequence (whole entry): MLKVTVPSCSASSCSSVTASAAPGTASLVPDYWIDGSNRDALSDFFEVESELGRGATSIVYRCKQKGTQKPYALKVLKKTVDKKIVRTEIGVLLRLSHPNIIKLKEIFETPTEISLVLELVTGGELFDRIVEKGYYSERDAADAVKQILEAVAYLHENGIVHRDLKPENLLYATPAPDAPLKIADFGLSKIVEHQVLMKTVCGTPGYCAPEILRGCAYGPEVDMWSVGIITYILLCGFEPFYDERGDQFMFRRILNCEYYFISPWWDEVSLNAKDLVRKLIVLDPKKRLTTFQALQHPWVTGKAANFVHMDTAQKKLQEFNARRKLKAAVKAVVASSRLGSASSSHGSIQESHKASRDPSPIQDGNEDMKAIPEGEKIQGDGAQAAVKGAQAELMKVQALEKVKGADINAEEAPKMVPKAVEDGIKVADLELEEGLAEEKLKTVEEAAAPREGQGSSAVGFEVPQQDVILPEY
# [15] = target: T4, Calcium/calmodulin-dependent protein kinase type IV (Homo sapiens); settings: at 1 µM
# [16] = target: T5, Serine/threonine-protein kinase Chk1 (Homo sapiens) (UniProt O14757); settings: at 0.1 µM
# T5 sequence (whole entry): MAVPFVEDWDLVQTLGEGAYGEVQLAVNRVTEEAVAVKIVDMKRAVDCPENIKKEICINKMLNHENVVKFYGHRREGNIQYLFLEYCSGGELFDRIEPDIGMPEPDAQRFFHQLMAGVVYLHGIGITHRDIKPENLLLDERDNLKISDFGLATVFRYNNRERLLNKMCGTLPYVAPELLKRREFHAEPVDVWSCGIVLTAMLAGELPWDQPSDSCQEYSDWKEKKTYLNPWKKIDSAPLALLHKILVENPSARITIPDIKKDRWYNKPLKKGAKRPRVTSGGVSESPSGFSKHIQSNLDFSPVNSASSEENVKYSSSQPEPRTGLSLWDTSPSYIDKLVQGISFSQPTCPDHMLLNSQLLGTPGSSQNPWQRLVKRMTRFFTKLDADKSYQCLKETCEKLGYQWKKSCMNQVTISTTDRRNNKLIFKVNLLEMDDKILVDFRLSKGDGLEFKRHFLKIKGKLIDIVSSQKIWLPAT
# [17] = target: T5, Serine/threonine-protein kinase Chk1 (Homo sapiens); settings: at 1 µM
# [18] = target: Serine/threonine-protein kinase Chk2 (Homo sapiens) (UniProt O96017); settings: at 0.1 µM
# [19] = target: Serine/threonine-protein kinase Chk2 (Homo sapiens) (UniProt O96017); settings: at 1 µM
# [20] = target: Death-associated protein kinase 1 (Homo sapiens) (UniProt P53355); settings: at 0.1 µM;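 note: reported figure is the mean inhibition of DAPK1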
# Chain of Death-associated protein kinase 1 (Homo sapiens) (P53355 whole entry, looked up): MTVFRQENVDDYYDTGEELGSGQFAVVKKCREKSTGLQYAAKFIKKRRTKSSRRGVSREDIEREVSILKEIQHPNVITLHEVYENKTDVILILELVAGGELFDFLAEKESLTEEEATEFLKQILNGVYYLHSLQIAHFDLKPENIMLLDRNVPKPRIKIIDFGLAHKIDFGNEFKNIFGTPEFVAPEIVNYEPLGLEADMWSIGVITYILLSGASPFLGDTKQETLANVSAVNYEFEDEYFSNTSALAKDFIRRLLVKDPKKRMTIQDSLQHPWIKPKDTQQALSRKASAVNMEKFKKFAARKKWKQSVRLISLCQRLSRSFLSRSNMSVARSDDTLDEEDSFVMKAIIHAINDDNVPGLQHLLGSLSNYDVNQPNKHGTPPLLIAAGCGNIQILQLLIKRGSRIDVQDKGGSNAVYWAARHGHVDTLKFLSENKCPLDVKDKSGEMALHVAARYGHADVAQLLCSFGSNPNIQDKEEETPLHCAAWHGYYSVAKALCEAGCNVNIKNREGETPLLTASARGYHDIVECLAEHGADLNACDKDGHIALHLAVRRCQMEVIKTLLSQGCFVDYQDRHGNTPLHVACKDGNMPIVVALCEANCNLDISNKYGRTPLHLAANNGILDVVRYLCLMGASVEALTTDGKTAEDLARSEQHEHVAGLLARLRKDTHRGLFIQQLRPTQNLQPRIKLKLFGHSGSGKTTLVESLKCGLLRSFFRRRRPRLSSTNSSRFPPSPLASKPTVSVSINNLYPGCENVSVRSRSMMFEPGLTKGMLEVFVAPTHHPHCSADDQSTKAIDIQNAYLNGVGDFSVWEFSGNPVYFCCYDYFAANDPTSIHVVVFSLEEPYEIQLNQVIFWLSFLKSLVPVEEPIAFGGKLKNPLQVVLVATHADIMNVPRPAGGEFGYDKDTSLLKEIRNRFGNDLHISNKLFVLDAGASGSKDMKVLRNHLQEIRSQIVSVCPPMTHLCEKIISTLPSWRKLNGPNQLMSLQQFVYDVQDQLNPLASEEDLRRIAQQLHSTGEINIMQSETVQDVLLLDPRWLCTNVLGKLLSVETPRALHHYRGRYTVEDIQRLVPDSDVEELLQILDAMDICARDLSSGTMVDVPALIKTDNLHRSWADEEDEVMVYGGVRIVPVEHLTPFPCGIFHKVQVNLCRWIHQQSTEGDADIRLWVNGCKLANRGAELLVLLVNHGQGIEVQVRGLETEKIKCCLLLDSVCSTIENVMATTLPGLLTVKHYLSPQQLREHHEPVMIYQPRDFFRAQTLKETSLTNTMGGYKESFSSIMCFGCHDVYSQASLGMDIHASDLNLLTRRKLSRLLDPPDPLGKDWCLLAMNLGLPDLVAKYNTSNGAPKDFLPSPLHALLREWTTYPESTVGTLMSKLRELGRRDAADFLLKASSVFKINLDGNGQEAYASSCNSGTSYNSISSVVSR
# Chain of Calcium/calmodulin-dependent protein kinase type 1D (Homo sapiens) (Q8IU85 whole entry, looked up): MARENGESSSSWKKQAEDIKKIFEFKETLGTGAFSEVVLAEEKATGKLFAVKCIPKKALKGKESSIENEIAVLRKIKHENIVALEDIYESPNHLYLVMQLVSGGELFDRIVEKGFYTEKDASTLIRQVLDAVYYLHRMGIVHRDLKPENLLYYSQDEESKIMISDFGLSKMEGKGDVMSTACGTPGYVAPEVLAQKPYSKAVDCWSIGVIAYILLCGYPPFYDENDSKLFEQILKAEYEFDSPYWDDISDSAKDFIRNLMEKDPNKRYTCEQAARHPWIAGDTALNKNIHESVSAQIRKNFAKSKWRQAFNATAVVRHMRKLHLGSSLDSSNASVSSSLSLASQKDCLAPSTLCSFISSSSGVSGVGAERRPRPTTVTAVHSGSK
# Chain of Calcium/calmodulin-dependent protein kinase type II subunit alpha (Homo sapiens) (Q9UQM7 whole entry): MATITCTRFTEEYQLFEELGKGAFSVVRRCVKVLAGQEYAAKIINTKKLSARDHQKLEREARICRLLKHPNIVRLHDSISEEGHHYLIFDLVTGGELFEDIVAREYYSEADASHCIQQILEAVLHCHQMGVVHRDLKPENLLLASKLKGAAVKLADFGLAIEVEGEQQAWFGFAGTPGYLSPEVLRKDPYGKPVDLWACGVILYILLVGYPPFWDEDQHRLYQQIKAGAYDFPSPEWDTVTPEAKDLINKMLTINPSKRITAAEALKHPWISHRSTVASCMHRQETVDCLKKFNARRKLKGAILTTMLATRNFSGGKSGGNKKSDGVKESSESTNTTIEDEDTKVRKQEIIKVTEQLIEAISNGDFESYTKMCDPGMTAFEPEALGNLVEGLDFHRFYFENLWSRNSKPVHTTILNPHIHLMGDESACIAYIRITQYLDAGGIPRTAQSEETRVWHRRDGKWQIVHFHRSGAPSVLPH
# Chain of Serine/threonine-protein kinase Chk2 (Homo sapiens) (O96017 whole entry): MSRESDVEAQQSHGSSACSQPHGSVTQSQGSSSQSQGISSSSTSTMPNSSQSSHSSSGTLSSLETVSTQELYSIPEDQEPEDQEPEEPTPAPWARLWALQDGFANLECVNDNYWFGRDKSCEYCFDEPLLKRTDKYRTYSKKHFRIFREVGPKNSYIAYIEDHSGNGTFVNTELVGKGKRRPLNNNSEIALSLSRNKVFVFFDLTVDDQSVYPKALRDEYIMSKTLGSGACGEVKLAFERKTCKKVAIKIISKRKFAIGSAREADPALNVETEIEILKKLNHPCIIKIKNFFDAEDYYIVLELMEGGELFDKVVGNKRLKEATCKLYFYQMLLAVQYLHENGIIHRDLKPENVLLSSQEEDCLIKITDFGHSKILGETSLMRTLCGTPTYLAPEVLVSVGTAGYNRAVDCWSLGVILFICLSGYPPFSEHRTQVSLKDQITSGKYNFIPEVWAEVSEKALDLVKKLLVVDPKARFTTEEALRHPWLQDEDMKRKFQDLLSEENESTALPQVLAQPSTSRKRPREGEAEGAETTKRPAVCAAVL
# Chain of 5'-AMP-activated protein kinase catalytic subunit alpha-2 (Homo sapiens) (P54646 whole entry, looked up): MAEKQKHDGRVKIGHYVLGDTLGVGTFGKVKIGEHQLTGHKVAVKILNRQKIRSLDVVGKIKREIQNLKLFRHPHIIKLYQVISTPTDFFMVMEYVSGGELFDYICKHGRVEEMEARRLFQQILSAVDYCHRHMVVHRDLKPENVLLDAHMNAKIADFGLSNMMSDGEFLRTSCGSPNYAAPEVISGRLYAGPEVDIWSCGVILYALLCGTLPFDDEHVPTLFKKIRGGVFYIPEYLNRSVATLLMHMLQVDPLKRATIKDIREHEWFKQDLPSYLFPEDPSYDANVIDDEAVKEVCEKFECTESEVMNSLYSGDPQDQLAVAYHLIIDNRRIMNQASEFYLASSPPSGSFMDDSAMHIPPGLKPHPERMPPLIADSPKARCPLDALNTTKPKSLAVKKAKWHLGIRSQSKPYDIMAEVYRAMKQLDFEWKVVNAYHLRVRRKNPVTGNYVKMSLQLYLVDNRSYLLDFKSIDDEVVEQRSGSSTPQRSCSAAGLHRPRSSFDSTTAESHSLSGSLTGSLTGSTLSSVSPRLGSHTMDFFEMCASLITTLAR
# Chain of Calcium/calmodulin-dependent protein kinase type II subunit delta (Homo sapiens) (Q13557 whole entry): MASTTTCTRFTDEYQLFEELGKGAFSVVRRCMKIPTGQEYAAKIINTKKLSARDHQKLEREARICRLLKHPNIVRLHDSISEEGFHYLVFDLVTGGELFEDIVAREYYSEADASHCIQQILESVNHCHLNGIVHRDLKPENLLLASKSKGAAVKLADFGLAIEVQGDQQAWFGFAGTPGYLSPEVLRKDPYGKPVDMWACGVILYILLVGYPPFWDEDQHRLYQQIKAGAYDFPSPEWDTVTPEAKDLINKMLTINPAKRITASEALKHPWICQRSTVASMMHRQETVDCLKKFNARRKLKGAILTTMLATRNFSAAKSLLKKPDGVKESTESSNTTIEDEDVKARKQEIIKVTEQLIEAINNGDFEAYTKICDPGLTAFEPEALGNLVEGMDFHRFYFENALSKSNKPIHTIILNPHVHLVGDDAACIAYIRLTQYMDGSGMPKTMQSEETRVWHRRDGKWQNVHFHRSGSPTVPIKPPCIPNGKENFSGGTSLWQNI
SMILES,inhibition [1],inhibition [2],inhibition [3],inhibition [4],inhibition [5],inhibition [6],inhibition [7],inhibition [8],inhibition [9],inhibition [10],inhibition [11],inhibition [12],inhibition [13],inhibition [14],inhibition [15],inhibition [16],inhibition [17],inhibition [18],inhibition [19],inhibition [20]
NC(=O)c1sc(-n2cnc3ccc(C(F)(F)F)cc32)cc1OCc1ccccc1Br,3.78%,-0.18%,3.82%,0.06%,1.03%,2.41%,4.25%,-0.93%,0.69%,1.87%,3.63%,2.57%,7.23%,1.31%,2.02%,-3.21%,-0.7%,2.54%,3.23%,-0.43%
COc1ccc(-c2oc3ncnc(N)c3c2-c2ccc(NC(=O)Nc3cc(C(F)(F)F)ccc3F)cc2)cc1,7.89%,4.62%,9.26%,5.38%,11.7%,8.06%,13.9%,1.06%,11.9%,4.73%,16.9%,6.01%,21.5%,0.6%,13.4%,8.35%,6.88%,2.06%,3.88%,5.33%
N#Cc1c(NC(=O)CN2CCOCC2)sc2c1CCCC2,2.26%,2.61%,4.86%,0.57%,1.52%,2.72%,3.03%,-0.19%,0.36%,3.08%,4.63%,3.07%,5.65%,-1.76%,-1.41%,1.74%,5.06%,1.85%,4.14%,5.34%
CNC(=O)c1cc(-c2ccc(F)cc2)cc(-c2ccc(S(=O)(=O)N3CCCC3)cc2)c1N,2.93%,1.2%,1.2%,1.39%,-2.02%,0.91%,2.02%,-0.49%,1.09%,0.94%,1.06%,3.1%,3.89%,-1.57%,1.17%,8.01%,11.8%,6.61%,8.16%,10.6%
CC1=C(C(=O)Nc2cc(Cl)c3[nH]ncc3c2)C(c2ccc(C(F)(F)F)cc2)CC(=O)N1 (stereo not given),16.3%,1.17%,5.4%,0.02%,3.03%,1.64%,8.61%,-0.28%,1.73%,1.03%,1.21%,1.82%,4.42%,-0.37%,0.15%,8.32%,11.4%,6.46%,7.48%,9.05%
COc1cccc(-n2ncc3c(N/N=C/c4ccc(F)cc4)ncnc32)c1,3.2%,6.48%,16.9%,1.24%,12.1%,5.29%,17.8%,-0.29%,1.05%,3.15%,3.26%,3.08%,3.49%,-2.69%,-2.57%,2.07%,5.65%,2.49%,3.64%,4.6%
Fc1cccc(COc2ccc(Nc3ncnc4sc(-c5ccco5)cc34)cc2Cl)c1,5.24%,1.97%,6.27%,0.38%,7.21%,4.09%,7.5%,-0.77%,-1.08%,1.16%,-2.48%,3.02%,1.67%,-1.87%,-2.46%,10.1%,12.5%,7.63%,8.84%,13.2%
O=S(=O)(CCNCc1ccc(-c2ccc3ncnc(Nc4ccc(OCc5cccc(F)c5)c(Cl)c4)c3c2)o1)c1ccccc1,4.37%,0.36%,2.65%,-0.02%,4.07%,3.29%,3.94%,1.31%,1.55%,4.23%,2.35%,3.72%,4.42%,-0.6%,0.28%,7.26%,10.1%,2.55%,3.38%,8.91%
CN1CCC(n2cnc(-c3ccc(F)cc3)c2-c2ccnc(Nc3ccccc3)n2)CC1,2.34%,-2.56%,4.19%,0.59%,0.41%,0.56%,1.93%,0.81%,1.85%,3.46%,1.68%,0.53%,2.35%,0.11%,1.45%,-0.4%,1.3%,1.2%,2.71%,2.63%
CCn1cc(-c2ccnc3[nH]ccc23)c(-c2cccc(NC(=O)Nc3ccc(OCc4ccccc4)cc3)c2)n1,2.24%,-0.37%,1.67%,-0.66%,3.32%,1.2%,0.5%,1.03%,4.92%,1.2%,-2.25%,1.86%,-0.28%,0.6%,-0.67%,1.82%,-1.06%,-0.17%,-0.76%,1.61%
c1ccc(-c2nc3n(c2-c2ccc4c(c2)OCO4)CCC3)nc1,3.64%,4.41%,-1.66%,1.42%,2.54%,1.52%,4.23%,0.16%,0.16%,-0.46%,0.36%,1.63%,0.93%,0.61%,-0.72%,3.23%,3.51%,-0.09%,0.94%,1.93%
NS(=O)(=O)c1ccc(N/N=C2\C(=O)Nc3ccc4ncccc4c32)cc1,62.2%,79.8%,85.4%,46%,76%,60.4%,80.7%,2.62%,9.02%,2.95%,7.93%,4.26%,18.3%,1.9%,2.53%,7.46%,41.1%,5%,26.3%,10.9%
N#Cc1c(NC(=O)c2ccc(F)cc2)sc2c1CCCC2,2.24%,-1.13%,2.02%,1.51%,1.17%,0.78%,2.38%,0.76%,0.45%,0.66%,-0.01%,0.08%,0.72%,-0.9%,2.49%,0.15%,0.56%,-0.21%,0.73%,0.39%
COc1cc2c(cc1Nc1nc(Nc3ccsc3C(N)=O)c3cc[nH]c3n1)N(C(=O)CN(C)C)CCC2(C)C,7.54%,5.54%,9.13%,4.27%,6.36%,4.89%,4.71%,5.46%,30.8%,4.03%,10.5%,7.45%,25.7%,3.29%,19.9%,-0.75%,-2.52%,0.76%,21.1%,-1.5%

# Source: ChEMBL document CHEMBL1961873, “Compounds: GSK PKIS; Assays: Nanosyn kinase panel” (2012)
